For 24 compounds, Potency results are on record in PubChem BioAssay (NCATS).

A short description of assay [1]: Quantitative High-Throughput drug screen in 47 multiple myeloma cell lines against the NCATS MIPE library collection: KMS12BM_JCRB cell viability assay (AID 1918971). Also: nearly all actives have a fitted effect of over 35% in size. As to conditions: KMS12BM myeloma viability, CellTiter-Glo ATP, 48 h; series mostly up to 45.8 µM. Summed up:
(§1)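 Approved and investigational drugs from MIPE 4.0 were added by pin tool to 500 cells per well. After 48 hours at 37C, ATP-based CellTiter-Glo luminescence indicated remaining viability.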
A general note: Cellular ATP, detected with luciferase, serves as a proxy for viable cell number.

Assay [2] can be described thus: Quantitative High-Throughput drug screen in 47 multiple myeloma cell lines against the NCATS MIPE library collection: KMS12PE_JCRB cell viability assay (AID 1918972). Also: nearly all actives have a fitted effect of over 30% in size. As to conditions: KMS12PE myeloma viability, CellTiter-Glo ATP, 48 h; series mostly up to 45.8 µM. The procedure, abridged:
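Inhibition of cell viability is measured here. Each line was plated at 500 cells per well, treated with MIPE 4.0 drugs, kept 48 hours at 37C, then assayed for ATP content by CellTiter-Glo luminescence.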

The nature of assay [3]: Quantitative High-Throughput drug screen in 47 multiple myeloma cell lines against the NCATS MIPE library collection: NCIH929_DSMZ cell viability assay (AID 1918978). Also: nearly all actives have a fitted effect of over 35% in size. Particulars: NCI-H929 myeloma viability, CellTiter-Glo ATP, 48 h; series mostly up to 45.8 µM. The procedure, abridged:
(§2)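 ATP-based luminescence (CellTiter-Glo, 5 min RT incubation) quantified surviving cells following two days' treatment with MIPE 4.0 agents at 37 °C, 5% CO2.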

Assay [4] can be described thus: Quantitative High-Throughput drug screen in 47 multiple myeloma cell lines against the NCATS MIPE library collection: OCIMY1_PLB cell viability assay (AID 1918979). Also: nearly all actives have a fitted effect of over 35% in size. Particulars: OCI-MY1 myeloma viability, CellTiter-Glo ATP, 48 h; series mostly up to 45.8 µM. Summed up: as §2
Assay [5] can be described thus: Quantitative High-Throughput drug screen in 47 multiple myeloma cell lines against the NCATS MIPE library collection: MM1R_ATCC cell viability assay (AID 1918981). Also: nearly all actives have a fitted effect of over 35% in size. As to conditions: MM1R multiple myeloma cells, CellTiter-Glo viability, 48 h; series mostly up to 45.8 µM. Summed up:
as §2

The nature of assay [6]: Quantitative High-Throughput drug screen in 47 multiple myeloma cell lines against the NCATS MIPE library collection: KMS20_JCRB cell viability assay (AID 1918973). Also: nearly all actives have a fitted effect of over 45% in size. Particulars: CellTiter-Glo ATP, 48 h; series mostly up to 45.8 µM. Summed up: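 CellTiter-Glo luminescence (ATP) after 48 h compound exposure, 37C/5% CO2; 500 cells/well; MIPE 4.0 approved/investigational drugs pinned in; DMSO = 100%, media only = 0% viability.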

A short description of assay [7]: Quantitative High-Throughput drug screen in 47 multiple myeloma cell lines against the NCATS MIPE library collection: MM1S_ATCC cell viability assay (AID 1918980). Also: nearly all actives have a fitted effect of over 45% in size. As to conditions: MM1S myeloma viability, CellTiter-Glo ATP luminescence, 48 h; series mostly up to 45.8 µM. The procedure, abridged:
as §2

Assay [8] can be described thus: Quantitative High-Throughput drug screen in 47 multiple myeloma cell lines against the NCATS MIPE library collection: KMS26_JCRB cell viability assay (AID 1918975). Also: nearly all actives have a fitted effect of over 45% in size. Particulars: KMS26 myeloma cells viability, CellTiter-Glo ATP, 48 h; series mostly up to 45.8 µM. Summed up:
as §1

Assay [9] can be described thus: Quantitative High-Throughput drug screen in 47 multiple myeloma cell lines against the NCATS MIPE library collection: MMM1_PLB cell viability assay (AID 1918976). Also: nearly all actives have a fitted effect of over 35% in size. As to conditions: MMM1 myeloma cells viability, CellTiter-Glo, 48 h; series mostly up to 45.8 µM. Summed up: as §2
Assay [10] is described as follows: Quantitative High-Throughput drug screen in 47 multiple myeloma cell lines against the NCATS MIPE library collection: MOLP8_DSMZ cell viability assay (AID 1918977). Also: nearly all actives have a fitted effect of over 45% in size. Particulars: MOLP8 myeloma viability, CellTiter-Glo ATP luminescence, 48 h; series mostly up to 45.8 µM. The procedure, abridged: as §2

Inconclusive results are not listed. Activity calls are given as the source filed them. Calls follow the shape of the dose curve; as a rule, active = well fitted curve in the direction sought with a large enough effect; inconclusive = small, poorly fitted or top-dose-only effect, or another doubt; inactive = no such curve, though single readings can be large; an effect the other way counts as inactive or inconclusive.
Potency is read from the fitted curve at half-maximal effect.

As for `COc1ccc([C@@H]2CC(=O)c3c(O)cc(O[C@@H]4O[C@H](CO[C@@H]5O[C@@H](C)[C@H](O)[C@@H](O)[C@@H]5O)[C@@H](O)[C@H](O)[C@@H]4O)cc3O2)cc1O`, the Potency result in [1], in assay [2], in [3], in assay [4] and in assay [5] was “inactive” in each case.

With `O=C(O)[C@@H](c1ccc(OCc2ccc3ccccc3n2)cc1)C1CCCC1`, the Potency result in assay [1], in assay [2], in assay [6], in assay [3], in assay [4] and in [7] was “inactive” in each case.

As to `Cc1c(CN2CCN(C(=O)C(C)C)CC2)sc2c(N3CCOCC3)nc(-c3cnc(N)nc3)nc12`, the Potency in assay [1] is 0.0296 µM (active); in assay [2], 0.296 µM (active); in [6], 0.418 µM (active); in assay [8], 0.264 µM (active); in assay [9] it was 0.0526 µM (active); in assay [3], 0.0166 µM (active). The Potency in [7] is 0.132 µM (active); in [5], 0.0469 µM (active).

Take `NC(=O)C1CCCc2c1[nH]c1ccc(Cl)cc21` (stereo unspecified): the Potency in [1] is 1.66 µM (active); in assay [2] it was 14.8 µM (active); in assay [9], 3.32 µM (active); in assay [5] it was 14.8 µM (active). The Potency result in assay [3] and in assay [4] was “inactive” each time.

On to `O=C(O)COCCN1CCN(C(c2ccccc2)c2ccc(Cl)cc2)CC1` (stereo unspecified), for which the Potency result in assay [1], in assay [2], in assay [10], in [4], in assay [7] and in [5] was “inactive” in each case.

Regarding `COc1cc2nccc(Oc3ccc(NC(=O)NC4CC4)c(Cl)c3)c2cc1C(N)=O`, the Potency in [1] is 5.9 µM (active); in [2], 0.833 µM (active); in [6], 13.2 µM (active); in assay [3], 16.6 µM (active); in [4], 20.9 µM (active); in assay [7], 0.264 µM (active). Also, the Potency in assay [5] is 1.18 µM (active).

In the case of `CCC(=O)N[C@H]1CC[C@H](C(=O)N(C)c2ccc(-c3nc4ccccc4o3)cc2)C1`, the Potency result in assay [1] and in assay [4] was “inactive” in each case. For the same compound, the Potency was 4.69 µM (active) in assay [2]; 7.43 µM (active) in assay [6]; 14.8 µM (active) in assay [9]; 2.96 µM (active) in assay [3]; 5.26 µM (active) in assay [7]; 3.72 µM (active) in assay [5].

As for `Cc1cccc(-c2[nH]c(C(C)(C)C)nc2-c2ccc3nccnc3c2)n1`, the Potency in assay [1] was 20.9 µM (active); in [2] it was 4.69 µM (active); in [3], 16.6 µM (active); in assay [5], 20.9 µM (active).

Regarding `CC(=O)NC(C)c1ccc(Oc2ccc(OC(C)C)cc2)cc1` (stereo unspecified), the Potency in assay [1] is 13.2 µM (active); in [2] it was 5.9 µM (active); in [9], 16.6 µM (active); in [3], 10.5 µM (active); in assay [4], 14.8 µM (active).

Turning to `Cc1cc2c(C(C)C)c(O)c(O)c(C=O)c2c(O)c1-c1c(C)cc2c(C(C)C)c(O)c(O)c(C=O)c2c1O`, the Potency is 14.8 µM (active) in [1]; 7.43 µM (active) in assay [2]; 11.8 µM (active) in assay [6]; 18.7 µM (active) in assay [9]; 9.35 µM (active) in assay [3]; 14.8 µM (active) in assay [4]. Moreover, the values for the Potency in assay [7] and in assay [5] were 16.6 µM (active) and 13.2 µM (active), respectively.

For the compound `CCOc1cc(N2CCC(O)CC2)ccc1Nc1ncc2c(n1)N(C)c1ccccc1C(=O)N2C`, the Potency in assay [1] was 11.8 µM (active); in assay [2], 1.05 µM (active); in assay [8], 4.18 µM (active); in [7], 5.26 µM (active); in assay [5], 16.6 µM (active).

On to `Nc1ccc(S(=O)(=O)Nc2ccnn2-c2ccccc2)cc1`, for which the Potency result in assay [1], in [2], in assay [10], in [3], in assay [4] and in assay [7] was “inactive” in each case. The Potency entry in assay [5] was “inactive”.

Take `Cn1cc(-c2ccc3nnc(C(F)(F)c4ccc5ncccc5c4)n3n2)cn1`: the Potency in [1] is 23.5 µM (active); in assay [2] it was 20.9 µM (active); in assay [7] it was 8.33 µM (active). The Potency entry in assay [6], in assay [3] and in assay [4] was “inactive” each time.

Turning to `c1ccc(-c2nn3c(c2-c2ccnc4cc(OCCN5CCOCC5)ccc24)CCC3)nc1`, in assay [1], the Potency was 26.4 µM (active). In [6], the Potency entry was “inactive”.

In the case of `COc1ccc(C2=N[C@H](c3ccc(Cl)cc3)[C@H](c3ccc(Cl)cc3)N2C(=O)N2CCNC(=O)C2)c(OC(C)C)c1`, the Potency was 20.9 µM (active) in [1]; 16.6 µM (active) in assay [8]; 4.69 µM (active) in assay [9]; 8.33 µM (active) in assay [10]; 5.26 µM (active) in assay [3]; 2.09 µM (active) in assay [7]. Also, the Potency in assay [5] is 2.35 µM (active). For the same compound, the Potency entry in assay [4] is “inactive”.

Turning to `Cc1[nH]c(=O)c(C#N)cc1-c1ccncc1`, the Potency result in assay [1], in assay [8], in [4] and in [5] was “inactive” each time. Also, in assay [3], the Potency was 10.5 µM (active).

Turning to `Cc1c(CCOc2ccc(C(=O)O)cc2)c2cc(Cl)ccc2n1C(c1ccccc1)c1ccccc1`, the Potency entry in [2], in assay [6], in [3] and in assay [4] was “inactive” throughout. The Potency in assay [9] was 14.8 µM (active); in assay [7], 9.35 µM (active); in assay [5], 11.8 µM (active).

As for `NCCc1ccc(O)c(O)c1`, the Potency in [1] was 7.43 µM (active); in [2], 20.9 µM (active); in assay [7], 20.9 µM (active).

For the compound `N#Cc1ccc(C(c2ccc(C#N)cc2)n2cncn2)cc1`, the Potency result in assay [2], in [6] and in [3] was “inactive” throughout. For the same compound, the values for the Potency in assay [9] and in assay [4] were 11.8 µM (active) and 3.72 µM (active), respectively.

Turning to `C[C@H](NC(=O)Cc1cc(F)cc(F)c1)C(=O)N[C@@H]1C(=O)N(C)c2ccccc2-c2ccccc21`, the Potency result in [1] is “inactive”. For the same compound, the Potency in assay [3] was 4.69 µM (active); in assay [7] it was 9.35 µM (active).

In the case of `O=C(C=Cc1ccc(/C=C/C(=O)Nc2ccc(C3=NCCN3)cc2)cc1)Nc1ccc(C2=NCCN2)cc1`, the Potency result in assay [2], in [6], in [10], in assay [3] and in [4] was “inactive” each time.

On to `Nc1nc2ccc(OC(F)(F)F)cc2s1`, for which the Potency result in assay [2] and in assay [6] was “inactive” in each case. Further, the Potency in assay [9] was 23.5 µM (active); in [7], 2.64 µM (active).

In the case of `NC(N)=NC(=O)c1nc(Cl)c(N)nc1N`, the Potency entry in [1] and in assay [4] was “inactive” in each case. The Potency in assay [3] was 9.35 µM (active); in assay [7], 20.9 µM (active).

On to `CCC(C)n1ncn(-c2ccc(N3CCN(c4ccc(OC[C@H]5CO[C@](Cn6cncn6)(c6ccc(Cl)cc6Cl)O5)cc4)CC3)cc2)c1=O` (stereo partly specified), for which the values for the Potency in assay [1] and in assay [4] were 3.32 µM (active) and 4.18 µM (active), respectively. Also, the Potency result in assay [3] and in assay [7] was “inactive” in each case.
